Measurements: PubChem BioAssay AID1159580 (chemical genetic matrix, 2015)
The campaign covered roughly 5,500 compounds. About 2,000 (36%) were called active. Roughly 18% stayed inconclusive and do not appear here. Cut-off read from the data, not from the text of the source: active = normalized growth mostly below about 0.91 (no sharp cut-off); inconclusive = no clear call, values can overlap the other calls; inactive = mostly above about 0.92. The list shows a part of the results.

Test: chemical genetic growth profiling, strain panel (AID 1159580);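 note: tested at 20 µM; growth read once vehicle control cultures reached saturation at 30 °C; 1 = growth at the plate median or of vehicle wells; lower values mean less growth of the strain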
Details: growth OD

Measured: normalized growth

CCOC(=O)[C@H](CCc1ccccc1)N[C@@H](C)C(=O)N1CCC[C@H]1C(=O)O
inactive: S. cerevisiae deletion strains, locus YJR075W, strain HOC1, stronger effect = lower value 1.01 | S. cerevisiae deletion strains, locus YKL009W, strain mrt4, stronger effect = lower value 1.04 | S. cerevisiae deletion strains, locus YKL068W, stronger effect = lower value 0.998 | S. cerevisiae deletion strains, locus YKL085W, strain MDH1 (second series), stronger effect = lower value 1 | S. cerevisiae deletion strains, locus YKL085W, strain MDH1, stronger effect = lower value 1 | S. cerevisiae deletion strains, locus YKL160W, strain elf1, stronger effect = lower value 0.988 | S. cerevisiae deletion strains, locus YKL190W, strain CNB1, stronger effect = lower value 0.998 | S. cerevisiae deletion strains, locus YKR001C, strain vps1, stronger effect = lower value 1.02 | S. cerevisiae deletion strains, locus YKR026C, strain gcn3, stronger effect = lower value 1 | S. cerevisiae deletion strains, locus YKR091W, strain srl3, stronger effect = lower value 0.994 | S. cerevisiae deletion strains, locus YLL001W, strain dnm1, stronger effect = lower value 0.981 | S. cerevisiae deletion strains, locus YLL026W, stronger effect = lower value 0.989 | S. cerevisiae deletion strains, locus YLL041C, strain sdh2, stronger effect = lower value 1.01 | S. cerevisiae deletion strains, locus YLR027C, strain aat2, stronger effect = lower value 0.985 | S. cerevisiae deletion strains, locus YLR039C, strain RIC1, stronger effect = lower value 1 | S. cerevisiae deletion strains, locus YLR058C, strain SHM2, stronger effect = lower value 1.01 | S. cerevisiae deletion strains, locus YLR102C, strain apc9, stronger effect = lower value 1.02 | S. cerevisiae deletion strains, locus YLR113W, strain HOG1, stronger effect = lower value 1.05 | S. cerevisiae deletion strains, locus YLR221C, strain rsa3, stronger effect = lower value 0.975 | S. cerevisiae deletion strains, locus YLR258W, strain gsy2, stronger effect = lower value 0.992 | S. cerevisiae deletion strains, locus YLR262C, strain YPT6 (second series), stronger effect = lower value 0.998 | S. cerevisiae deletion strains, locus YLR262C, strain YPT6, stronger effect = lower value 1.03 | S. cerevisiae deletion strains, locus YLR268W, strain sec22, stronger effect = lower value 1.01 | S. cerevisiae deletion strains, locus YLR320W, strain mms22, stronger effect = lower value 0.984 | S. cerevisiae deletion strains, locus YLR330W, strain CHS5, stronger effect = lower value 1 | S. cerevisiae deletion strains, locus YLR342W, strain FKS1 (second series), stronger effect = lower value 1 | S. cerevisiae deletion strains, locus YLR342W, strain FKS1, stronger effect = lower value 0.994 | S. cerevisiae deletion strains, locus YLR357W, strain rsc2, stronger effect = lower value 0.938 | S. cerevisiae deletion strains, locus YLR370C, strain arc18, stronger effect = lower value 0.994 | S. cerevisiae deletion strains, locus YLR371W, strain rom2, stronger effect = lower value 1.02 | S. cerevisiae deletion strains, locus YLR384C, strain iki3, stronger effect = lower value 1 | S. cerevisiae deletion strains, locus YLR418C, strain cdc73, stronger effect = lower value 1.01 | S. cerevisiae deletion strains, locus YML016C, strain PPZ1, stronger effect = lower value 1.01 | S. cerevisiae deletion strains, locus YML032C, strain rad52, stronger effect = lower value 1.02 | S. cerevisiae deletion strains, locus YML120C, strain ndi1, stronger effect = lower value 1.03 | S. cerevisiae deletion strains, locus YML124C, strain tub3, stronger effect = lower value 1.01 | S. cerevisiae deletion strains, locus YMR058W, strain fet3, stronger effect = lower value 1.01 | S. cerevisiae deletion strains, locus YMR078C, strain ctf18, stronger effect = lower value 1.01 | S. cerevisiae deletion strains, locus YMR125W, strain sto1, stronger effect = lower value 0.991 | S. cerevisiae deletion strains, locus YMR129W, stronger effect = lower value 1.01 | S. cerevisiae deletion strains, locus YMR205C, strain PFK2, stronger effect = lower value 0.973 | S. cerevisiae deletion strains, locus YMR223W, strain ubp8, stronger effect = lower value 1.02 | S. cerevisiae deletion strains, locus YMR231W, strain pep5, stronger effect = lower value 0.988 | S. cerevisiae deletion strains, locus YMR263W, strain SAP30, stronger effect = lower value 1.01 | S. cerevisiae deletion strains, locus YMR307W, strain GAS1, stronger effect = lower value 1.02 | S. cerevisiae deletion strains, locus YNL067W, strain RPL9B, stronger effect = lower value 1.01 | S. cerevisiae deletion strains, locus YNL071W, strain lat1, stronger effect = lower value 1.01 | S. cerevisiae deletion strains, locus YNL128W, strain TEP1, stronger effect = lower value 1.02 | S. cerevisiae deletion strains, locus YNL183C, strain NPR1, stronger effect = lower value 0.973 | S. cerevisiae deletion strains, locus YNL209W, strain ssb2, stronger effect = lower value 0.986 | S. cerevisiae deletion strains, locus YNL233W, strain BNI4, stronger effect = lower value 1 | S. cerevisiae deletion strains, locus YNL248C, strain rpa49, stronger effect = lower value 1.03 | S. cerevisiae deletion strains, locus YNL250W, strain rad50, stronger effect = lower value 1.01 | S. cerevisiae deletion strains, locus YNL271C, strain bni1, stronger effect = lower value 1.02 | S. cerevisiae deletion strains, locus YNL298W, strain CLA4, stronger effect = lower value 1.04 | S. cerevisiae deletion strains, locus YNL307C, strain MCK1, stronger effect = lower value 1.04 | S. cerevisiae deletion strains, locus YNL322C, strain KRE1 (second series), stronger effect = lower value 0.963 | S. cerevisiae deletion strains, locus YNR049C, strain mso1, stronger effect = lower value 1 | S. cerevisiae deletion strains, locus YNR052C, strain pop2, stronger effect = lower value 1.01 | S. cerevisiae deletion strains, locus YOL006C, strain TOP1, stronger effect = lower value 1.04 | S. cerevisiae deletion strains, locus YOL012C, strain htz1 0.639 | S. cerevisiae deletion strains, locus YOL147C, strain pex11, stronger effect = lower value 1.01 | S. cerevisiae deletion strains, locus YOR001W, strain rrp6, stronger effect = lower value 1 | S. cerevisiae deletion strains, locus YOR061W, strain CKA2, stronger effect = lower value 1.01 | S. cerevisiae deletion strains, locus YOR069W, strain VPS5, stronger effect = lower value 0.992 | S. cerevisiae deletion strains, locus YOR070C, strain gyp1, stronger effect = lower value 0.963 | S. cerevisiae deletion strains, locus YOR080W, strain dia2, stronger effect = lower value 0.997 | S. cerevisiae deletion strains, locus YOR083W, strain WHI5, stronger effect = lower value 0.934 | S. cerevisiae deletion strains, locus YOR106W, strain vam3, stronger effect = lower value 0.977 | S. cerevisiae deletion strains, locus YOR136W, strain idh2, stronger effect = lower value 1.02 | S. cerevisiae deletion strains, locus YOR144C, strain elg1, stronger effect = lower value 1.01 | S. cerevisiae deletion strains, locus YOR184W, strain ser1, stronger effect = lower value 1.04 | S. cerevisiae deletion strains, locus YOR231W, strain MKK1, stronger effect = lower value 1.04 | S. cerevisiae deletion strains, locus YOR265W, strain rbl2, stronger effect = lower value 0.992 | S. cerevisiae deletion strains, locus YOR270C, strain vph1, stronger effect = lower value 0.999 | S. cerevisiae deletion strains, locus YOR290C, strain snf2, stronger effect = lower value 0.988 | S. cerevisiae deletion strains, locus YOR316C, strain cot1, stronger effect = lower value 1.02 | S. cerevisiae deletion strains, locus YPL051W, strain arl3, stronger effect = lower value 0.954 | S. cerevisiae deletion strains, locus YPL078C, strain atp4, stronger effect = lower value 0.993 | S. cerevisiae deletion strains, locus YPL106C, strain sse1, stronger effect = lower value 0.922 | S. cerevisiae deletion strains, locus YPL240C, strain hsp82, stronger effect = lower value 0.994 | S. cerevisiae deletion strains, locus YPL241C, strain CIN2, stronger effect = lower value 0.999 | S. cerevisiae deletion strains, locus YPL256C, strain CLN2, stronger effect = lower value 1.05 | S. cerevisiae deletion strains, locus YPR119W, strain clb2, stronger effect = lower value 1.02 | S. cerevisiae deletion strains, locus YPR141C, strain kar3, stronger effect = lower value 1.01 | S. cerevisiae deletion strains, locus YPR163C, strain tif3, stronger effect = lower value 1.02 | S. cerevisiae deletion strains, locus YPR167C, strain met16, stronger effect = lower value 1.02 | S. cerevisiae deletion strains, strain wtn01, stronger effect = lower value 1.01 | S. cerevisiae strains, strain wild type, stronger effect = lower value 1
